Experimental data reported in PubChem BioAssay AID1159580 (chemical genetic matrix, 2015).
Out of some 5,500 compounds screened, about 2,000 (36%) were called active. Inconclusive results (about 18%) are left out. No stated cut-off is given here; in the data, active means normalized growth mostly below about 0.91 (no sharp cut-off); inconclusive means no clear call, values can overlap the other calls; inactive means mostly above about 0.92. This is one part of the list.

Test: chemical genetic growth profiling, strain panel (AID 1159580);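 further: tested at 20 µM; growth read once vehicle control cultures reached saturation at 30 °C; 1 = growth at the plate median or of vehicle wells; lower values mean less growth of the strain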
Settings: S. cerevisiae deletion strains, growth OD
[1] = locus YAL021C, strain ccr4, hits give low values
[2] = locus YAL026C, strain drs2, hits give low values
[3] = locus YAL030W, strain snc1, hits give low values
[4] = locus YBL061C, strain skt5, hits give low values
[5] = locus YBR009C, strain hhf1, hits give low values
[6] = locus YBR023C, strain chs3, hits give low values
[7] = locus YBR171W, strain sec66, hits give low values
[8] = locus YBR231C, strain swc5, hits give low values
[9] = locus YBR279W, strain paf1, hits give low values
[10] = locus YCL011C, strain gbp2, hits give low values
[11] = locus YCL016C, strain dcc1, hits give low values
[12] = locus YCL061C, strain MRC1, hits give low values
[13] = locus YCL069W, strain vba3, hits give low values
[14] = locus YCR088W, strain abp1, hits give low values
[15] = locus YDL005C, strain med2, hits give low values
[16] = locus YDL040C, strain nat1, hits give low values
[17] = locus YDR001C, strain nth1, hits give low values
[18] = locus YDR069C, strain doa4, hits give low values
[19] = locus YDR137W, strain rgp1, hits give low values
[20] = locus YDR159W, strain sac3, hits give low values
[21] = locus YDR297W, strain sur2, hits give low values
[22] = locus YDR334W, strain swr1, hits give low values
[23] = locus YDR335W, strain msn5, hits give low values
[24] = locus YDR392W, strain spt3, hits give low values
[25] = locus YEL003W, strain gim4, hits give low values
[26] = locus YEL037C, strain rad23, hits give low values
[27] = locus YEL061C, strain CIN8 (second series), hits give low values
[28] = locus YER015W, strain faa2, hits give low values
[29] = locus YER016W, strain bim1, hits give low values
[30] = locus YER111C, strain swi4, hits give low values
[31] = locus YER155C, strain BEM2 (second series), hits give low values
[32] = locus YFR010W, strain ubp6, hits give low values
[33] = locus YGL167C, strain pmr1, hits give low values
[34] = locus YGL173C, strain kem1, hits give low values
[35] = locus YGL227W, strain vid30, hits give low values
[36] = locus YGL240W, strain doc1, hits give low values
[37] = locus YGL253W, strain hxk2, hits give low values
[38] = locus YHR013C, strain ard1, hits give low values
[39] = locus YHR027C, strain rpn1, hits give low values
[40] = locus YHR142W, strain chs7, hits give low values
[41] = locus YJL092W, strain hpr5, hits give low values
[42] = locus YJL095W, strain BCK1 (second series), hits give low values
[43] = locus YJL115W, strain asf1, hits give low values
[44] = locus YJL129C, strain trk1, hits give low values
[45] = locus YJL154C, strain vps35, hits give low values
[46] = locus YJL164C, strain tpk1, hits give low values
[47] = locus YJL166W, strain qcr8, hits give low values
[48] = locus YJL187C, strain SWE1, hits give low values
[49] = locus YKL160W, strain elf1, hits give low values
[50] = locus YKR026C, strain gcn3, hits give low values
[51] = locus YKR091W, strain srl3, hits give low values
[52] = locus YLL001W, strain dnm1, hits give low values
[53] = locus YLL026W, hits give low values
[54] = locus YLL041C, strain sdh2, hits give low values
[55] = locus YLR027C, strain aat2, hits give low values
[56] = locus YLR221C, strain rsa3, hits give low values
[57] = locus YLR258W, strain gsy2, hits give low values
[58] = locus YLR262C, strain YPT6 (second series), hits give low values
[59] = locus YLR320W, strain mms22, hits give low values
[60] = locus YLR342W, strain FKS1, hits give low values
[61] = locus YLR357W, strain rsc2, hits give low values
[62] = locus YLR370C, strain arc18, hits give low values
[63] = locus YLR384C, strain iki3, hits give low values
[64] = locus YML120C, strain ndi1, hits give low values
[65] = locus YMR058W, strain fet3, hits give low values
[66] = locus YMR125W, strain sto1, hits give low values
[67] = locus YMR129W, hits give low values
[68] = locus YMR205C, strain PFK2, hits give low values
[69] = locus YMR231W, strain pep5, hits give low values
[70] = locus YNL071W, strain lat1, hits give low values
[71] = locus YNL209W, strain ssb2, hits give low values
[72] = locus YNL248C, strain rpa49, hits give low values
[73] = locus YNL322C, strain KRE1 (second series), hits give low values
[74] = locus YNR049C, strain mso1, hits give low values
[75] = locus YOR001W, strain rrp6, hits give low values
[76] = locus YOR070C, strain gyp1, hits give low values
[77] = locus YOR080W, strain dia2, hits give low values
[78] = locus YOR083W, strain WHI5, hits give low values
[79] = locus YOR106W, strain vam3, hits give low values
[80] = locus YOR265W, strain rbl2, hits give low values
[81] = locus YOR270C, strain vph1, hits give low values
[82] = locus YOR290C, strain snf2, hits give low values
[83] = locus YPL051W, strain arl3, hits give low values
[84] = locus YPL078C, strain atp4, hits give low values
[85] = locus YPL106C, strain sse1, hits give low values
[86] = locus YPL240C, strain hsp82, hits give low values

Measured: normalized growth

OC1CC2CCCC(C1)N2Cc1ccccc1 (configuration not stated)
inactive: [1] 1.01 | [2] 0.993 | [3] 1 | [4] 0.932 | [5] 0.989 | [6] 1 | [7] 0.987 | [8] 0.988 | [9] 1 | [10] 1.01 | [11] 0.998 | [12] 0.997 | [13] 1 | [14] 1 | [15] 0.992 | [16] 0.998 | [17] 1 | [18] 0.989 | [19] 0.974 | [20] 0.963 | locus YDR195W, strain ref2 0.913 | [21] 0.998 | [22] 1.01 | [23] 1 | [24] 0.901 | [25] 1 | [26] 1 | [27] 1 | [28] 1 | [29] 0.986 | [30] 0.982 | [31] 0.989 | [32] 1 | [33] 0.99 | [34] 0.997 | [35] 0.986 | [36] 0.977 | [37] 0.989 | [38] 0.953 | [39] 1 | [40] 1.01 | [41] 1.02 | [42] 1 | [43] 1 | [44] 0.993 | [45] 1 | [46] 1 | [47] 0.998 | [48] 1 | [49] 1 | [50] 1 | [51] 0.999 | [52] 0.986 | [53] 0.988 | [54] 1 | [55] 1 | [56] 1 | [57] 0.986 | [58] 0.956 | [59] 0.99 | [60] 0.995 | [61] 0.959 | [62] 1.01 | [63] 0.996 | [64] 1.02 | [65] 1 | [66] 0.988 | [67] 0.994 | [68] 0.978 | [69] 1 | [70] 1.01 | [71] 1 | [72] 0.981 | [73] 1 | [74] 0.999 | [75] 1.01 | [76] 0.995 | [77] 0.998 | [78] 1.01 | [79] 1 | [80] 0.99 | [81] 0.99 | [82] 0.955 | [83] 1 | [84] 1 | [85] 0.98 | [86] 1

O=c1c(O)c(-c2ccc(O)c(O)c2)oc2c(O)c(O)cc(O)c12
inactive: [2] 0.954 | [3] 1 | [4] 0.925 | [5] 1.04 | [6] 0.929 | [7] 1.02 | [8] 0.927 | [9] 0.994 | [10] 1.01 | [11] 0.991 | [12] 0.989 | [13] 1.01 | [14] 1.02 | [15] 1.03 | [16] 1.02 | [17] 1.02 | [18] 0.906 | [19] 1.02 | locus YDR195W, strain ref2 1.01 | [21] 1 | [22] 0.983 | [23] 0.994 | [24] 1.04 | [25] 0.996 | [26] 0.987 | [27] 1.01 | [28] 0.98 | [29] 1.02 | [30] 0.942 | [31] 0.984 | [32] 0.932 | [33] 1.01 | [34] 0.947 | [35] 1.03 | [36] 1.11 | [37] 1 | [38] 0.931 | [39] 0.983 | locus YHR030C, strain SLT2, hits give low values 1 | locus YHR079C, strain IRE1, hits give low values 1.02 | [40] 0.891 | [41] 1.02 | [42] 0.993 | locus YJL095W, strain BCK1, hits give low values 1.02 | [43] 1.01 | [44] 1.08 | [45] 1.02 | [46] 0.959 | [47] 0.995 | [48] 0.997 | locus YJR066W, strain TOR1, hits give low values 0.967 | [49] 0.942 | [50] 1.01 | [51] 1.03 | [52] 1.03 | [53] 1.02 | [54] 1.01 | [55] 0.992 | locus YLR113W, strain HOG1, hits give low values 1.12 | [56] 0.981 | [57] 1.01 | [58] 0.919 | [59] 1.02 | [60] 0.967 | [61] 0.889 | [62] 0.938 | [63] 1.01 | [64] 1 | [65] 0.921 | [66] 1.03 | [67] 1.02 | [68] 1.06 | [69] 0.999 | [70] 1.01 | locus YNL183C, strain NPR1, hits give low values 0.997 | [71] 0.94 | [72] 1 | [73] 1.01 | [74] 1.02 | [75] 0.981 | [76] 1.01 | [77] 1.01 | [78] 0.931 | [79] 0.872 | locus YOR231W, strain MKK1, hits give low values 1.03 | [80] 1 | [81] 0.948 | [82] 0.962 | [83] 0.92 | [84] 0.963 | [85] 1 | [86] 0.994 | locus YPL256C, strain CLN2, hits give low values 1.04
active: [1] 0.864 | [20] 1.13 [resistant]
